# RORgamma inh: qHTS for inhibitors of ROR gamma transcriptional activity | 310,000 tested, 5.4% active | Potency, µM (doses to about 53.6 µM), inactives show top-dose activity change, negative = inhibition, actives largely listed as inhibitors | Drosophila S2 Gal4-RORgamma UAS-luciferase reporter, 20 h | Nuclear receptor ROR-gamma (Mus musculus), P51450; further: potency means the concentration at half of the fitted maximal effect; on the % scale 0 is the no-effect control and ±100 the full control effect; nearly all actives have a fitted effect of over 60% in size
# Target sequence (P51450 whole entry, looked up, the tested form may be a part): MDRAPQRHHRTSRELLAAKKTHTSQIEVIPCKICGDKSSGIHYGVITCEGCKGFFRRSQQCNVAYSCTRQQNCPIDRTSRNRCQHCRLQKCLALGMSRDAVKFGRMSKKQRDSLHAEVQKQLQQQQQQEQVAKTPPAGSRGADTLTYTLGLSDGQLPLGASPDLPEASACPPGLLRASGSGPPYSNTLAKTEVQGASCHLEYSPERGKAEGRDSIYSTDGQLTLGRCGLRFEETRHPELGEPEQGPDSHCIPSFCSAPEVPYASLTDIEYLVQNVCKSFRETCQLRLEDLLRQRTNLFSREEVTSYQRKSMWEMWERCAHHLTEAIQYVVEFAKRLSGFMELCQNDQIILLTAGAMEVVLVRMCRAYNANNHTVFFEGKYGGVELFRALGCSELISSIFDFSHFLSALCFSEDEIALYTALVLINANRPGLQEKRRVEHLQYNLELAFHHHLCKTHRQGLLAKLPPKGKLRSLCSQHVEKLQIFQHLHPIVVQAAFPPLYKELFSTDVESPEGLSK
#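 Read-out: Photinus luciferase luminescence; inhibitors lower reporter signal. Insect Schneider cells with Gal4-ROR gamma fusion under metallothionein promoter, UAS reporter; 700 uM final copper sulfate induction, 20 hr, ambient temperature.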
# BRCA1 expr act: qHTS Assay to Identify Small Molecule Activators of BRCA1 Expression | 380,000 tested, 1.1% active | MCF7-BRCA1-FFLuc reporter, luminescence, 48 h; response scale: scaled: vehicle 0%, 10 µM genistein 100% | Potency, µM (top dose mostly 46.1 µM), without a hit: at the highest dose activation, most hits filed as activators; further: potency means the concentration at half of the fitted maximal effect; nearly all actives have a fitted effect of over 80% in size
#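 Cells: MCF7-BRCA1-FFLuc, 2000/well. Exposure: 48 h, 37 °C, 5% CO2. Read: luminescence, 15 min post-substrate. Controls: genistein 10 microM (maximal activation), DMSO (neutral).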
# ELG1 repair inh: qHTS screen for small molecules that inhibit ELG1-dependent DNA repair in human embryonic kidney (HEK293T) cells expressing luciferase-tagged ELG1 | HEK293T ELG1-luciferase reporter, luminescence, 16 h; DNA damage induced by 5-fluorouridine | Potency, µM (titrated, usually from 46.1 µM), for the others: at the highest dose activity change, negative = inhibition, usual class: inhibitors | 330,000 tested, 2.3% active; further: potency means the concentration at half of the fitted maximal effect; on the % scale 0 is the no-effect control and ±100 the full control effect; nearly all actives have a fitted effect of over 55% in size
#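 5-Fluorouridine DNA damage + compound/DMSO, 2,000 cells/well, 16 h, 37 °C/5% CO2. ONE-Glo, 30 min RT, luminescence. Readout = decrease in reporter signal.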
# VP16 counter: VP16 counterscreen qHTS for inhibitors of ROR gamma transcriptional activity; Drosophila S2 Gal4-VP16 UAS-luciferase, luminescence, 20 h; Potency, µM (top dose mostly 53.6 µM), inactives show at the highest dose activity, negative = inhibition, most hits filed as inhibitors; 310,000 tested, 3.5% active; AID 2546, 2010;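 further: Gal4-VP16 expression switched on by copper sulfate through the metallothionein promoter; potency means the concentration at half of the fitted maximal effect; on the % scale 0 is the no-effect control and ±100 the full control effect; nearly all actives have a fitted effect of over 50% in size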
# Giardia killer: Small Molecules that selectively kill Giardia lamblia: qHTS. Giardia lamblia trophozoite viability. activity change, % at 7.66 µM, hits read low. 340,000 tested, 0.15% active. AID 540267, 2011; in the data active means activity change below about -80%; inconclusive means between about -30% and that limit;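 further: parasites exposed to compound for two days anaerobically before the ATP read; on the % scale 0 is the no-effect control and ±100 the full control effect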
#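 Anaerobic 48 hrs incubation at 37 deg C of 100 trophozoites/well with test compounds; ATPLite 1-Step luminescence, 15-30 min RT, reports cellular ATP as viability.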
# p53 reactivation: qHTS assay for re-activators of p53 using a Luc reporter; 320,000 tested, 0.063% active; Potency, µM (doses to about 92.2 µM), without a hit: top-dose activity change, positive = activation, hits mostly activators; H1299 p53-A138V BP100-luciferase reporter, luminescence, 24 h; further: potency means the concentration at half of the fitted maximal effect; % of control where 0% means no effect; nearly all actives have a fitted effect of over 45% in size
#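 p53-null H1299 cells stably carrying temperature-sensitive p53-A138V and a BP100-luciferase reporter were pinned with compounds (4-point, 1:5 series) and held 24 hrs at 37 deg C. Luminescence was read 10 min after detection reagent.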
# Active calls of the source: *; ? = inconclusive; / = no result shown; [ ] = another dose, or the depositor's remark. Compounds with a hit are over-represented: about 7.6% of the library has one in this group of screens. Unless noted, the call rests on the fitted dose curve; in most records, active means well fitted curve in the direction sought with a large enough effect; inconclusive means small, poorly fitted or top-dose-only effect, or another doubt; inactive means no such curve, though single readings can be large; an effect the other way counts as inactive or inconclusive.
SMILES,RORgamma inh,BRCA1 expr act,ELG1 repair inh,VP16 counter,Giardia killer,p53 reactivation
CC[C@H](C)[C@H](NC(=O)[C@H](CCC(=O)O)NC(=O)[C@@H](N)CO)C(=O)N[C@@H](CCC(N)=O)C(=O)N[C@@H](CC(C)C)C(=O)N[C@@H](CCSC)C(=O)N[C@@H](Cc1cnc[nH]1)C(=O)N[C@@H](CC(N)=O)C(=O)N[C@@H](CC(C)C)C(=O)NCC(=O)N[C@@H](CCCCN)C(=O)N[C@@H](Cc1cnc[nH]1)C(=O)N[C@@H](CC(C)C)C(=O)N[C@@H](CC(N)=O)C(=O)N[C@@H](CO)C(=O)N[C@@H](CCSC)C(=O)N[C@@H](CCC(=O)O)C(=O)N[C@@H](CCCNC(=N)N)C(=O)N[C@H](C(=O)N[C@@H](CCC(=O)O)C(=O)N[C@@H](Cc1c[nH]c2ccccc12)C(=O)N[C@@H](CC(C)C)C(=O)N[C@@H](CCCNC(=N)N)C(=O)N[C@@H](CCCCN)C(=O)N[C@@H](CCCCN)C(=O)N[C@@H](CC(C)C)C(=O)N[C@@H](CCC(N)=O)C(=O)N[C@@H](CC(=O)O)C(=O)N[C@H](C(=O)N[C@@H](Cc1cnc[nH]1)C(=O)N[C@@H](CC(N)=O)C(=O)N[C@@H](Cc1ccccc1)C(=O)O)C(C)C)C(C)C,9.1%,/,/,-7.1%,/,/
C=CCn1cc(C(=O)NCc2ccco2)c(=O)c2cc(S(=O)(=O)N3CCCCCC3)ccc21,?,-2.4%[1.84 µM],6.51µM*,-4.4%,5.7,-14.1%
O=C(Nc1ccc(O)c2c(=O)cc(-c3ccccc3Cl)oc12)c1ccccc1Cl,0.7%,-2.9%,?,3.7%,25.0,-8.0%
COc1ccccc1C1=CN(Cc2ccccc2)CCC1=O,/,9.9%,2.6%,/,-6.9,2.0%
CN1Cc2c(N3CCOCC3)nc3sc(C(=O)c4ccc(Br)cc4)c(N)c3c2CC1(C)C,11.2µM*,-73.7%,?,?,2.5,-11.5%
Cc1cc(C)c2c(N=NN3CCCCC3)[nH]nc2n1,18.5%,42.5%,?,1.5%,5.5,?
CC(=O)Nc1ccc(C(=O)OCCc2ccccc2)cc1,14.1%,5.01µM*,?,0.5%,8.9,?
CCCC(=O)Nc1ccc(C(=O)COC(=O)C2CC2)cc1,/,10µM*,?,/,-5.4,?
O=C(N/N=C/c1ccccc1O)c1ccncc1,3.16µM*,-30.2%,-14.4%,2.82µM*,7.4,17.1%
CN(C)Cc1ccccc1-c1nc(NC2CC2)c2ccccc2n1,2.8%,/,/,-16.5%,/,/
Cc1ccc(OCC(=O)N2CCCCC2)c(Br)c1,32.8%,11.2µM*,?,0.1%,-8.5,?
CCOC(=O)N1CCN(C(=O)CSCC(=O)Nc2nc(-c3cccs3)cs2)CC1,?,11.4%,25.9µM*,-4.7%,3.5,8.4%
CCc1nnc(NC(=O)CSc2nc(N)c(NC(=O)c3ccc(OC)cc3)c(=O)[nH]2)s1,?,0.8%,1.3%,3.2%,0.2,-4.6%
O=[N+]([O-])c1ccc(O)c2cccnc12,?,-4.4%,-6.9%,-22.4%,7.9,1.5%
COCCNc1nc2cc(-c3ccc(F)cc3)sc2c(=O)n1C,/,20.2%,/,/,/,/
COCCNC(=S)N/N=C/c1ccc2c(c1)OCCO2,10µM*,-2.5%,13.2%,?,-21.3,6.5%
CN(C)CCCN1C(=O)c2cccc3cccc(c23)C1=O,-44.1%,-77.3%,-29.6%,-8.2%,7.3,/
O=[N+]([O-])c1ccc(-c2ccn[nH]2)o1,?,-3.7%,-5.7%,1.0%,-85.5*,-1.8%
CC(C)C(=O)Nc1ncc(Cc2cccc(Cl)c2)s1,11.2µM*,-17.9%,2.0%,?,13.1,14.9%
O=C(COc1ccccc1C(=O)Nc1cccc([N+](=O)[O-])c1)Nc1ccc(Br)cc1,/,-1.6%,/,/,/,/
O=C(C[n+]1cc(Br)cc(Br)c1)c1ccc2ccccc2c1,/,11.2%,/,/,/,/
CC1(C)C2CCC1(CS(=O)(=O)NCc1ccc(Cl)cc1Cl)C(=O)C2 (stereo not drawn),-20.8%,-32.2%,-8.8%,-3.6%,18.5,-3.5%
CCCc1nc(NCC2CCCO2)c2nnn(Cc3ccccc3)c2n1 (stereo not drawn),?,-20.4%,25.9µM*,4.0%,2.6,-14.4%
CCN(C(=O)Cn1cnc2ccccc2c1=O)C1CCS(=O)(=O)C1 (stereo not drawn),/,26.2%,?,/,-2.6,-2.7%
COc1ccc(-c2ccc3ccccc3n2)cc1,?,?,?,?,-2.2,5.7%
SMILES,RORgamma inh,BRCA1 expr act,ELG1 repair inh,VP16 counter,Giardia killer,p53 reactivation
CCn1c(CCCOc2ccc(Cl)cc2Cl)nnc1SCC(=O)Nc1cccc(F)c1,15.0%,-2.4%,21.6%,2.8%,-18.4,5.1%
S=C(NCc1ccccc1)NC1CCCCC1,3.98µM*,0.5%,-6.2%,17.8µM*,9.8,-1.3%
CCc1nnc(N/N=C/c2cccs2)n1N,?,-3.3%,-5.2%,12.6µM*,20.7,23.9%
COc1ccc(/C=C2\SC(=S)N(CCCC(=O)Nc3ccccn3)C2=O)cc1OC,4.47µM*,-56.0%,16.4µM*,5.01µM*,-23.0,4.3%
COCc1ccc(C(=O)Nc2cccc(S(=O)(=O)N(C)c3ccccc3)c2)cc1,/,-50.2%,18.3µM*,/,-16.1,-9.0%
COc1ccc2c(c1)sc1nc(-c3ccccc3)cn12,1.58µM*,?,?,2µM*,-90.7*,-13.4%
COCCN(CCOC)S(=O)(=O)c1ccc(C(=O)Nc2nnc(CSC)o2)cc1,5.01µM*,19.0%,8.8%,12.6µM*,-4.8,-4.5%
COCCNC(=O)c1c[nH]c2ccc(S(=O)(=O)Nc3ccccc3F)cc2c1=O,-0.7%,3.3%,-4.1%,1.2%,-21.0,2.0%
Cc1ccc(NC(=S)NCC2CCN(C(C)c3ccccc3)C2)cc1C (stereo not drawn),8.91µM*,-6.1%,?,?,-21.1,14.4%
Cc1sc2nc(CSC(C)C(=O)Nc3ccccn3)[nH]c(=O)c2c1C (stereo not drawn),/,14.3%,?,/,14.7,?
CC(=O)c1ccc(S(=O)(=O)Oc2ccc(C(=O)O)cc2Cl)cc1,/,-4.9%,-2.3%,/,12.5,-3.5%
CCCCNC(=O)CSc1nc2ccccc2c(=O)n1CCNC(C)=O,21.8%,0.7%[1.84 µM],-0.3%,-4.9%,13.6,-6.1%
O=C(/C=C/c1ccccc1)Nc1cccnc1Cl,-0.6%,10µM*,?,-7.5%,-7.0,24.1%
Cc1ccc(C(=O)NCCONC(=O)c2ccc(C)cc2)cc1,12.1%,8.1%,13.2%,-3.2%,-7.3,-0.6%
FC(F)(F)c1ccccc1NC(=S)N1CCN(c2ccccn2)CC1,?,-44.2%,?,2.2%,10.7,5.0%

# Screening results: PubChem, National Center for Advancing Translational Sciences (NCATS)
